VACV Venus inh – inhibitors of vaccinia virus (Venus reporter). Potency, µM (top dose mostly 36.5 µM), inactives show top-dose activity change, negative = inhibition, usual class: inhibitors. AID 720580. 330,000 compounds, 0.46% hits. Vaccinia virus Venus reporter expression, fluorescence; calls by dose curve; tested in A549 cells; further: on the % scale 0 is the no-effect control and ±100 the full control effect; nearly all actives have a fitted effect of over 30% in size
HCV inhibitor – inhibitors of hepatitis C virus infection; AID 651820; Huh7.5.1 HCVcc-Cre infection, luciferase reporter, 44 h; 340,000 compounds, 3.4% hits; Potency, µM (doses to about 41.8 µM), for the others: top-dose activity change, negative = inhibition, hits mostly inhibitors; further: on the % scale 0 is the no-effect control and ±100 the full control effect
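HCVcc-Cre virus at an moi near 0.5 was added right after compound to cells cultured 4 h from seeding (1,000 cells/well). Luciferase activity was determined 44 h later, 15 min after substrate addition at RT.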
VACV mCherry inh – vaccinia inhibition (mCherry reporter); Vaccinia virus mCherry reporter infection, fluorescence; Potency, µM (doses to about 36.5 µM), for the others: at the highest dose activity change, negative = inhibition, hits mostly inhibitors; 310,000 compounds, 0.63% hits; AID 720579; calls by dose curve; tested in A549 cells; further: on the % scale 0 is the no-effect control and ±100 the full control effect; nearly all actives have a fitted effect of over 35% in size
Pf growth 96h – inhibits malaria parasite growth, 96 h. P. falciparum luciferase reporter growth, 96 h. Potency, µM (series often up to 28.7 µM), inactives show at the top dose activity change, negative = inhibition, usual class: inhibitors. 320,000 compounds, 6.9% hits; further: on the % scale 0 is the no-effect control and ±100 the full control effect
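Delayed-death screen, second-generation endpoint: infected erythrocytes, 2% hematocrit, 0.05% parasitemia final; 96 hours at 37 C, 5% CO2; luciferase detection reagent; luminescence decrease equals reduced growth.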
NS1 inh – influenza NS1 inhibition. 270,000 compounds, 0.4% hits. Potency, µM (titrated, usually from 46.1 µM), for inactives: at the highest dose activity, positive = more growth; calls by dose curve; further: actives are rising curves; nearly all actives have a fitted effect of over 50% in size
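Recovery from NS1-induced slow growth read by OD600 in budding yeast switched to galactose assay medium (pH 6.0, -URA) at 1:100 dilution. Compound 23 nl per well; the matching strain lacking NS1 serves as control.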
Pf growth 48h – inhibits P. falciparum growth in the first generation, 48 h; P. falciparum luciferase growth in erythrocytes, 48 h; 310,000 compounds, 5.9% hits; AID 504832; Potency, µM (top dose mostly 28.7 µM), inactives show top-dose activity change, negative = inhibition, actives largely listed as inhibitors; further: on the % scale 0 is the no-effect control and ±100 the full control effect
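Growth was read as firefly luciferase luminescence after a 48 h, 37 C, 5% CO2 exposure of compounds to reporter-bearing P. falciparum cultures (0.1% parasitemia, 2% hematocrit final) in Albumax-supplemented RPMI 1640.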
* hit, by the source's call; i = inactive; ? = inconclusive; / = no result given; [ ] = another dose, or the depositor's remark. Compounds with a hit are over-represented: about 11% of the library has one in this group of screens. Unless noted, the call rests on the fitted dose curve; in most records, active means well fitted inhibition curve with a large enough effect; inconclusive means small, poorly fitted or top-dose-only effect, or another doubt; inactive means no such curve, though single readings can be large or run the other way. Potency means the concentration at half of the fitted maximal effect.

SMILES	VACV Venus inh	HCV inhibitor	VACV mCherry inh	Pf growth 96h	NS1 inh	Pf growth 48h
CCC(=O)N(CC)c1nc(-c2cc(OC)ccc2OC)cs1	-6.4%	?	i	-30.0%	9.0%	11.7µM*
CCn1c(-c2cc(Br)cc(OC)c2O)nc2cc(S(=O)(=O)N(C)C)ccc21	/	?	/	11.7µM*	-8.3%	?
COc1ccc(-c2cc(C(=O)NCC(c3ccco3)N(C)C)c3ccccc3n2)cc1OC (stereo not given)	-19.3%	?	-2.0%	?	/	?
CCOc1ccc(OCC)c(NC(=O)CSc2nc3c(c(=O)n(C)c(=O)n3C)n2C)c1	/	/	/	/	-6.5%	7.7%
Cc1ccc(-c2cc(-c3ccc(C)cc3O)[nH]n2)cc1	/	-28.5%	/	-29.8%	-58.5%	-67.4%
CCc1ccc(OCC(=O)NC(NC(=S)Nc2ccccc2C)C(Cl)(Cl)Cl)cc1 (stereo not given)	?	?	?	?	10.5%	?
CN(C)CCNC(=O)c1ccccc1	/	5.7%	/	-11.3%	1.5%	/
COc1ccc(S(=O)(=O)N2CCCC2CNC(=O)C(=O)NCCc2ccccc2)cc1 (stereo not given)	-27.7%	?	?	?	/	?
CCOC(=O)c1c(C)[nH]c(C(=O)N/N=C\c2ccccc2Cl)c1C	?	?	?	9.28µM*	5.9%	?
COc1ccccc1N1CC(C)(C)C(=O)N(C(=O)c2ccc(Cl)cc2)C1=S	?	-4.3%	?	36.7%	-3.4%	45.1%
CN1CCN(c2nc3c(c(=O)[nH]c(=O)n3C)n2CC(N)=O)CC1	-10.8%	16.2%	-6.4%	13.1µM*	-4.2%	?
COc1ccc(N(CC(=O)Nc2ccc(S(=O)(=O)N3CCOCC3)cc2)S(=O)(=O)c2ccc(F)cc2)cc1	-21.6%	14.1µM*	-28.1%	-1.1%	17.5%	13.1µM*
CCc1ccccc1NC(=O)N1CCC(NC(=O)C(Cc2ccccc2)NC(C)=O)CC1 (stereo not given)	/	-5.5%	/	0.6%	2.6%	-15.2%
Cc1cc(C)nc(SCC(=O)Nc2ncc(C(F)(F)F)cc2Cl)n1	-3.6%	11.3%	-8.4%	23.9%	-2.8%	17.9%
CN(C)S(=O)(=O)c1ccc(Cl)c(C(=O)OCC(=O)NNC(=O)c2cccs2)c1	/	10.5%	/	31.4%	/	2.6%
Cc1[nH]n(C(N)=S)c(=O)c1N=Nc1ccc2ccccc2c1	-3.2%	6.8%	-21.4%	4.65µM*	/	28.1%
CC(=O)c1ccc(N2CCN(C(=O)Nc3ccc(C(C)C)cc3)CC2)cc1	-27.9%	3.16µM*	?	0.8%	/	?
CC1(C)CC(N2CCCCC2)=CC(=[N+]2CCCCC2)C1	-1.2%	?	-11.8%	?	-1.8%	?
Oc1c(C(c2ccco2)N2CCN(C(c3ccccc3)c3ccccc3)CC2)sc2ncnn12 (stereo not given)	-19.2%	14.1µM*	-7.3%	4.15µM*	-37.0%	/
Cn1c(CNc2nc(-c3ccccc3)cs2)nnc1SCC(=O)OC1CCCCC1	-5.9%	-11.6%	-6.0%	?	-10.1%	2.33µM*
O=C(Cc1ccc(S(=O)(=O)N2CCOCC2)s1)Nc1ccc2c(c1)CCC2	-16.2%	?	-29.6%	/	?	?
Cc1c(NC(=O)CC(C)C)cccc1-c1nc2cccnc2s1	-11.2%	/	i	/	/	/
CCCCC(O)(c1ccc(OC)cc1)C(CN1CCOCC1)c1ccccc1 (stereo not given)	-11.7%	-20.9%	i	24.2%	2.6%	/
Cc1c(C(=O)N2CCN(c3ccc(F)cc3)CC2)sc2nc(-c3ccccc3)cn12	/	1.2%	/	21.4%	-9.1%	21.2%
O=C(NC1CCCCC1)c1ccc(-c2ccccc2F)o1	-15.9%	0.708µM*	-15.2%	/	/	/
SMILES	VACV Venus inh	HCV inhibitor	VACV mCherry inh	Pf growth 96h	NS1 inh	Pf growth 48h
CN1CCCN(Cc2nc(-c3cccc(C(F)(F)F)c3)no2)CC1	-26.1%	?	?	11.7µM*	-0.7%	-1.6%
COc1ccc2c(CSc3nnc(-c4cccnc4)n3-c3ccccc3F)cc(=O)oc2c1	-4.9%	-14.0%	-6.9%	6.57µM*	3.4%	?
CCN(CC)c1cc(NCCO)c([N+](=O)[O-])c2nonc12	-15.4%	-11.1%	-3.1%	?	2.7%	-11.7%
CCn1cc(C2=NC(C)(C)CO2)c2ccccc21	/	3.16µM*	/	-23.4%	-1.9%	/
Cc1c(C)n(C(=O)CSc2nccn2C)c2ccccc12	-4.9%	7.1%	-2.6%	?	-30.7%	/
COc1ccc2c(c1)C[C@]1(C)c3ccccc3C(=O)N(Cc3ccccc3)[C@H]21	?	?	-25.6%	/	/	/
O=C1C2C3C=CC(C3)C2C(=O)N1CCN1CCN(S(=O)(=O)/C=C/c2ccccc2)CC1 (stereo not given)	-4.8%	-24.3%	i	5.86µM*	0.5%	-3.5%
Cc1ccc2nc(Nc3nc(C)cc(-c4ccccc4)n3)[nH]c(=O)c2c1	1.6%	?	-9.3%	6.57µM*	4.1%	3.29µM*
Cc1nc(SCc2ccccc2F)c2oc3ccccc3c2n1	-12.4%	14.5%	i	8.28µM*	-1.4%	?
CCCc1cc(=O)[nH]c2nnc(SCC(=O)NC3CCCCC3)n12	-8.0%	0.9%	-10.3%	-10.2%	/	2.3%
c1cnc2ccc(C(c3nnnn3C3CCCCC3)N3CCN4CCCC4C3)cc2c1 (stereo not given)	-4.7%	-13.6%	-20.0%	/	2.1%	?
CC(C)CN1C=C2C(=O)C(C)(OC(=O)C3CCCC3)C(=O)C=C2C=C1c1ccsc1 (stereo not given)	-14.4%	5.8%	i	10.4µM*	6.9%	?
COc1ccc(-c2cn(-c3ccc(Cl)cc3)c3[n+]2CCCCC3)cc1	-15.9%	-2.6%	i	?	-1.7%	?
COc1cc2c3nnc(-c4ccc(F)cc4)c-3cn(Cc3ccc(C)cc3)c2cc1OC	-28.1%	6.4%	-2.7%	0.37µM*	21.8%	0.329µM*
O=C(CSc1nnc(Cn2nnc(-c3ccccc3)n2)n1-c1ccccc1)Nc1ccc(F)cc1	/	-23.0%	/	/	-14.9%	9.28µM*
Cc1ccc(NC(=O)Nc2cnc3ccccc3c2)cc1	4.7%	-17.2%	-2.6%	23.0%	-1.3%	?
CC(C)(C)n1nnnc1C(c1cccc(C#N)c1)N1CCC(Cc2ccccc2)CC1 (stereo not given)	-16.8%	?	-9.8%	/	-8.3%	2.62µM*
O=C(Nc1ccc(Br)cc1)c1ccc(Br)c(S(=O)(=O)N2CCCCC2)c1	-22.2%	/	-12.4%	/	/	/
Cc1c(NC(=S)NC(=O)c2sc3ccccc3c2Cl)cccc1C(=O)O	3.6%	1.2%	i	-26.8%	2.1%	235.9%
COc1cccc(C(=O)NC(=S)Nc2ccccc2N2CCCCC2)c1	/	?	/	?	?	7.38µM*
CCC(=O)NC(C)C(c1cccs1)N1CCOCC1 (stereo not given)	/	?	/	/	9.8%	/

Source: PubChem BioAssay (National Center for Advancing Translational Sciences (NCATS))
